Calls of active or inactive are those of the source. How the source made its calls: active means hit-call score of the fitted dose curve at least 0.9, where 1 is the maximum; inactive means score below 0.9.
Each compound was assayed on ATP-citrate lyase (ACLY), ACLY (gene 47) (assay: LTEA_HepaRG_ACLY: Life Technologies and Expression Analysis (LTEA) Assay for ATP-citrate lyase (ACLY) using HepaRG (AID 2283466)). Details: mRNA level, 48 h; actives raise or lower the signal.
Method: LTEA_HepaRG is a cell based, multiplexed-readout assay that uses HepaRG, a human liver cell line, with measurements taken at 48 hours after chemical dosing on a 96-well plate.LTEA_HepaRG_ACLY is one of 102 assay component(s) measured in the LTEA HepaRG cell culture assay. It is a marker of Steatosis.Data from the assay component LTEA_HepaRG_ACLY was analyzed into 1 endpoint. This assay endpoint, LTEA_HepaRG_ACLY, was analyzed with bidirectional fitting relative to DMSO as the negative control and baseline of activity. Using a type of inducible reporter, measures of mRNA induction for gain or loss-of-signal activity can be used to understand regulation of transcription factor activity. To generalize the intended target to other relatable targets, this assay endpoint is annotated to the lyase intended target family, where the subfamily is steatosis.
A total of 1060 chemcials from the ToxCast library were tested in eight-point concentration-response experiments. Cell culture and cytotoxicity assays were conducted at Thermo Fisher Scientific's Custom Services facility (Madison, WI). A single lot of human HepaRG cells (Thermo Fisher Scientific, Frederick, MD) was used for the cell culture experiments. 96-well format collagen type I coated plates of human HepaRG cells were prepared using established methods. Briefly, cryopreserved HepaRG cells were thawed, plated at a density of approximately 100,000 cells/well in HepaRG Thaw, Plate, and General Purpose media (HPRG770, Thermo Fisher Scientific), and incubated for 48 hours. 0.5% DMSO was selected as vehicle control to balance the requisite need of DMSO in HepaRG cultures to maintain differentiation (for example, baseline metabolism, proportions of hepatocytes vs. cholangiocytes), while enabling further hepatic receptor pathway activation (for example, PXR and CAR) in response to chemical exposure. 48 hours after plating, the culture medium was replaced with HepaRG Serum-Free Incudtion Media. Cells were exposed to each test chemical in duplicate and maintained in CO2 incubators for another 48 hours. Chemical plates were thawed to room temperature and 200x concentrations of treatment groups were prepared. 8-point conentration-reponse curves were made with the highest exposure at 100 uM, followed by half-log dilutions, all in 0.5% DMSO. Each test plate contained variouse controls, induction positive controls (1mM phenobarbital), cytotoxicity positive controls ([…] aflatoxin B1), vehicle controls (0.5% DMSO), and total lysis controls (0.5% DMSO). Cell morphology images were taken using an Essen IncuCyte FLR automated microscope, with six 96-well plates imaged in about 24 minutes. Images were captured and exported and JPEG files. Spent culture media was transfered to black-well plates for the LDH assay, and remaining media was sorted at -80 C for later use. Cells were treated with RLT buffer and frozen until shipped for gene expression analysis. Total RNA was isolated from the cell suspension in 75 uL of Buffer RLT (Qiagen, Germantown, MD 20874) by Quintiles/Expression Analysis (Durham, NC) using a custom isolation procedure. Total RNA from each plate well was transferred to a preamplification plate. Fluidigm's 96.96 Dynamic ArrayTM (Fluidigm, Amsterdam, the Netherlands) technology was used for gene expression analyses by quantitative reverse transcription polymerase chain reaction (qRT-PCR, performed by Quintiles/Expression Analysis, Durham, NC)89. Standard TaqManTM Assays (Applied Biosystems/ThermoFisher Scientific, Foster City, CA) were used to assess the expression of 93 genes selected based on their selectivity and sensitivity to important hepatic receptors known to be modulated by environmental chemicals; importance in human hepatocyte functionality; and hepatotoxicity. […]

Q: `C/C=C/c1ccc(OC)cc1` was tested. Which outcome did it give?
A: inactive

Q: `CSc1ccc(Oc2ccc(S(N)(=O)=O)cc2CN(C)C)cc1C` was tested. Which outcome did it give?
A: inactive

Q: How did the AC50 turn out when `CC(=O)[C@@]1(O)CC[C@H]2[C@@H]3CCC4=CC(=O)CC[C@]4(C)[C@H]3CC[C@@]21C` was run?
A: 39.6 µM (active)

Q: Which outcome does the source give for `O=C(O)c1[nH]n(-c2ccc(S(=O)(=O)O)cc2)c(=O)c1N=Nc1ccc(S(=O)(=O)O)cc1` here?
A: inactive

Q: Which outcome does the source give for `CCCCOC(=O)CCCCC(=O)OCCCC` here?
A: inactive

Q: For `COC(=O)CCCC(=O)OC`, which outcome is on record?
A: inactive

Q: Which outcome does the source give for `Cc1ccc(C(C)(C)C)c(O)c1` here?
A: inactive

Q: With `C/C=C/C=C/C(=O)O` as the compound, how does the outcome read?
A: inactive

Q: With `O=C1c2c(O)cccc2Cc2cccc(O)c21` as the compound, how does the outcome read?
A: inactive

Q: For `CC(C)c1cccc(C(C)C)c1NC(=O)NS(=O)(=O)c1cc(C(C)(C)O)co1`, which outcome is on record?
A: inactive

Q: For `Oc1ccccc1O`, which outcome is on record?
A: inactive

Q: How did the outcome turn out when `OCC(CO)n1cnc(-c2ccc(F)cc2)c1-c1ccnc(Oc2ccccc2)n1` was run?
A: inactive

Q: Which outcome does the source give for `CCCCCCC(C=O)=Cc1ccccc1` here?
A: inactive

Q: With `O=C1OC(c2ccc(O)cc2)(c2ccc(O)cc2)c2ccccc21` as the compound, how does the outcome read?
A: inactive

Q: Which outcome does the source give for `CC(C)OC(=O)C(C)(C)Oc1ccc(C(=O)c2ccc(Cl)cc2)cc1` here?
A: inactive

Q: With `CCc1cc(C2=C(C(=O)O)N(c3ccccc3C(F)(F)F)S(=O)(=O)c3ccccc32)cc2c1OCO2` as the compound, how does the AC50 read?
A: 65.2 µM (active)

Q: With `CN(C)C(=O)NC1(c2ccccc2)CCN(CC[C@@]2(c3ccc(F)c(F)c3)CN(C(=O)c3ccccc3)CCO2)CC1` as the compound, how does the AC50 read?
A: 47 µM (active)

Q: With `CCN(CC)CCOc1ccc(C(=C(Cl)c2ccccc2)c2ccccc2)cc1` as the compound, how does the outcome read?
A: inactive

Q: `C#CC(O)C(CC)CCCC` (stereo not given) was tested. Which outcome did it give?
A: inactive

Q: Which AC50 does the source give for `COc1ccc(OC(F)(F)F)cc1CN[C@H]1CCCN[C@H]1c1ccccc1` here?
A: 95.6 µM (active)

Q: For `NC(=Nc1ccccc1)Nc1ccccc1`, which outcome is on record?
A: inactive

Q: `CC(=O)OCC(COC(C)=O)OC(C)=O` was tested. Which outcome did it give?
A: inactive

Q: With `CC1(C)C(=O)NC(=O)N1CO` as the compound, how does the outcome read?
A: inactive

Q: With `NC1CCCCC1` as the compound, how does the outcome read?
A: inactive

Q: With `O=[Si]=O` as the compound, how does the outcome read?
A: inactive

Q: For `CCc1nc(N)nc(N)c1-c1ccc(Cl)cc1`, which AC50 is on record?
A: 80.4 µM (active)

Q: How did the outcome turn out when `CCCCc1nc2cccnc2n1Cc1ccc(-c2ccccc2-c2nnn[nH]2)cc1` was run?
A: inactive

Q: How did the outcome turn out when `CC(N)=O` was run?
A: inactive

Q: `CCOCCOCCO` was tested. Which outcome did it give?
A: inactive

Q: For `CCCCCCC(CCCCCCCCCCC(=O)OCC(COC(C)=O)OC(C)=O)OC(C)=O` (stereo not given), which outcome is on record?
A: inactive

Q: `O=C(N[C@@H](c1ccccc1)[C@@H]1CCCCN1)c1cccc(C(F)(F)F)c1Cl` was tested. Which AC50 did it give?
A: 11.4 µM (active)

Q: For `CCCCCCCCCC[N+](C)(C)[O-]`, which outcome is on record?
A: inactive

Q: Which outcome does the source give for `C=CCCCCCCCCCCCC` here?
A: inactive

Q: With `CC(C)c1cccc(C(C)C)c1` as the compound, how does the outcome read?
A: inactive

Q: How did the outcome turn out when `O=C1CCCCC1` was run?
A: inactive

Q: For `Cc1cc(SC2=C(O)C[C@@](CCc3ccc(N)cc3)(C(C)C)OC2=O)c(C(C)(C)C)cc1CO`, which outcome is on record?
A: inactive

Q: With `CC(C)COC(=O)CCCCC(=O)OCC(C)C` as the compound, how does the outcome read?
A: inactive

Q: `CCCCCCCCCCCCCCCCO` was tested. Which outcome did it give?
A: inactive

Q: For `CCCCC(CC)COC(=O)CCCCCCCC(=O)OCC(CC)CCCC` (stereo not given), which outcome is on record?
A: inactive

Q: With `CN(C)CCCN(C)CCCN(C)C` as the compound, how does the outcome read?
A: inactive

Reference: PubChem BioAssay (EPA / NIEHS)
